This is an account of results in PubChem BioAssay (NCATS).

The target in test [1] is Aldehyde dehydrogenase, mitochondrial (Homo sapiens) (UniProt P05091). The test can be described thus: qHTS for Inhibitors of the Aldehyde Dehydrogenase Family (ALDH2) Confirmatory screens (AID 2061303; active = well fitted inhibition curve with a large enough effect; title and protocol of this record describe different tests; also: nearly all actives have a fitted effect of over 45% in size; also: potency is read from the fitted curve at half-maximal effect).
The nature of test [2]: qHTS for Inhibitors of the Aldehyde Dehydrogenase Family (ALDH1A2, ALDH1A3, ALDH2, ALDH3A1) (AID 2061307; also: nearly all actives have a fitted effect of over 50% in size; as to Potency: test system not described further here; potency is read from the fitted curve at half-maximal effect). (In general: In qHTS, concentration-response curves come from the screen itself.)
The target in test [3] is Retinaldehyde dehydrogenase 3 (Homo sapiens) (UniProt P47895). Nature of the test: qHTS for Inhibitors of the Aldehyde Dehydrogenase Family (ALDH1A3) Confirmatory screens (AID 2061311). Also: nearly all actives have a fitted effect of over 60% in size. Also: potency is read from the fitted curve at half-maximal effect.
Test [4] has the same target. Nature of the test: qHTS for Inhibitors of the Aldehyde Dehydrogenase Family (ALDH1A3) Validation screen (AID 2061312). Also: nearly all actives have a fitted effect of over 45% in size. Also: potency is read from the fitted curve at half-maximal effect.
Test [5] concerns the target Retinal dehydrogenase 2 (Homo sapiens) (UniProt O94788). The test can be described thus: qHTS for Inhibitors of the Aldehyde Dehydrogenase Family (ALDH1A2) Confirmation screens (AID 2061314). Also: nearly all actives have a fitted effect of over 65% in size. Also: potency is read from the fitted curve at half-maximal effect.
In test [6] the target is Retinaldehyde dehydrogenase 3 (Homo sapiens) (UniProt P47895). Nature of the test: qHTS for Inhibitors of the Aldehyde Dehydrogenase Family (ALDH1A3) Primary screen (AID 2061315).
Test [7] has as its target Aldehyde dehydrogenase 1A1 (Homo sapiens) (UniProt P00352). The test can be described thus: qHTS for Inhibitors of the Aldehyde Dehydrogenase Family (ALDH1A1) Confirmatory screens (AID 2061316). Also: nearly all actives have a fitted effect of over 65% in size. Also: potency is read from the fitted curve at half-maximal effect.
Test [8] addresses Aldehyde dehydrogenase, mitochondrial (Homo sapiens) (UniProt P05091). The test can be described thus: qHTS for Inhibitors of the Aldehyde Dehydrogenase Family (ALDH2) Primary screen (AID 2061308). Also: nearly all actives have a fitted effect of over 55% in size. Also: potency is read from the fitted curve at half-maximal effect.
Test [9] can be described thus: BET inhibitor-based combinations targeting novel dependencies in MECOM-rearranged (r) AML: HNT-34 cell line (AID 2202234). Also: nearly all actives have a fitted effect of over 35% in size. In short, it runs like this: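 Seeding density was 500 cells/well, and drug exposure lasted 48 hr under standard culture conditions. Read-out used CellTiter-Glo reagent with a 15 min room-temperature incubation before luminescence measurement; AUC and Z-AUC summarize the normalized responses.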

Test [10] is described as follows: BET inhibitor-based combinations targeting novel dependencies in MECOM-rearranged (r) AML: AML-194 cell line (AID 2202237; also: nearly all actives have a fitted effect of over 40% in size). In a few lines:
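Readout: CellTiter-Glo luminescence. Exposure: 48 h, 11 concentrations, 500 cells/well. Metric: AUC and within-line Z-AUC after DMSO/empty-well normalization.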

Results filed as inconclusive are left out. The source made the active and inactive calls. Unless noted, calls follow the shape of the dose curve; as a rule, active = well fitted curve in the direction sought with a large enough effect; inconclusive = small, poorly fitted or top-dose-only effect, or another doubt; inactive = no such curve, though single readings can be large; an effect the other way counts as inactive or inconclusive.

Take `Cc1cc(F)ccc1[C@H]1C[C@@H](N2CCN3C(=O)CC[C@H]3C2)CCN1C(=O)N(C)[C@H](C)c1cc(C(F)(F)F)cc(C(F)(F)F)c1`: the Potency entry in [1], in test [2], in test [3], in test [5], in test [6] and in [7] was “inactive” in each case. Further, the Potency in [4] is 7.94 µM (active).

Consider `O=C([C@H](Cc1ccc(O[S+](=O)([O-])c2cccc3cccnc23)cc1)N[S+](=O)([O-])c1ccccn1)N1CCN(c2ccccc2)CC1`, for which the Potency entry in test [1], in test [2], in test [8] and in [6] was “inactive” each time.

On to `CCOc1ccc(-c2nc(CSCC(=O)N3CCN(c4cccc(C(F)(F)F)c4)CC3)c(C)o2)cc1`, for which the values for the Potency in [1], in test [2] and in test [3] were 8.91 µM (active), 7.94 µM (active) and 2 µM (active), respectively.

Consider `CC(C)c1ccccc1-c1nc(NCC2CCN(c3cccnc3)CC2)c2ccccc2n1`, for which the Potency entry in test [1], in test [2], in test [8] and in [6] was “inactive” throughout.

Consider `CN[C@@H]1[C@H](O[C@H]2[C@H](O[C@@H]3[C@@H](O)[C@H](O)[C@@H](N=C(N)N)[C@H](O)[C@H]3N=C(N)N)O[C@@H](C)[C@]2(O)C=O)O[C@@H](CO)[C@H](O)[C@H]1O`, for which the Potency result in test [1], in test [2], in [3], in [4], in [5] and in [6] was “inactive” throughout. In addition, the Potency result in [7], in test [9] and in test [10] was “inactive” in each case.

On to `Cc1cc(N[S+](=O)([O-])c2ccc(NC(=O)Cc3ccc4nccnc4c3)cc2)no1`, for which the Potency result in test [1], in [2], in test [8] and in test [6] was “inactive” throughout.

Take `COc1ccc(C2Nc3ccccc3C(=O)N2Cc2ccccc2)cc1COc1cccc(Cl)c1` (stereo not given): the Potency in [1] was 5.01 µM (active); in test [2] it was 5.65 µM (active). Also, the Potency result in [8], in [6] and in [7] was “inactive” in each case.

Consider `Cc1ccc(CNc2ccc(N3CCN(C)CC3)cc2)cc1`, for which the Potency entry in [1], in [2], in [8], in test [6] and in [7] was “inactive” in each case.

Turning to `CC(C)(C)OC(=O)N1CCN(c2ccc(NCc3coc(-c4ccc(C#N)cc4)c3)cc2)CC1`, the Potency in [1] was 0.798 µM (active); in test [8], 2 µM (active); in test [7], 3.57 µM (active). The Potency entry in [2] and in test [6] was “inactive” throughout.

Turning to `C[C@H](N)C(=O)Nc1cccc(-c2nn3c(=O)cc(N4CCNCC4)nc3s2)c1`, the Potency result in test [1], in test [2], in test [8] and in [6] was “inactive” throughout.

As for `COc1cccc(CNc2ccc(S(=O)(=O)Nc3ccc(C4CCNCC4)cc3)cc2)c1O`, the Potency entry in test [1], in test [2], in [8] and in [6] was “inactive” each time.

In the case of `CC(C)(C)OC(=O)N1CCN(c2ccc(NCc3ccc(-c4ccc(C(C)(C)C)cc4)o3)cc2)CC1`, the Potency entry in [1], in test [2] and in [8] was “inactive” in each case. For the same compound, the Potency in test [7] was 10.1 µM (active).

Regarding `Cn1nnnc1Sc1ncnc2scc(-c3cccc(Br)c3)c12`, the Potency entry in test [1], in [2], in [8], in test [6] and in test [7] was “inactive” each time.

For the compound `N#Cc1nc(Nc2cccc(F)c2)nc(NC2CCCC2)n1`, the values for the Potency in [1] and in [2] were 1.78 µM (active) and 3.55 µM (active), respectively. Further, the Potency entry in test [8] and in test [6] was “inactive” in each case.

With `Cc1noc(C)c1-c1cccc(-c2nn3c(=O)cc(N4CCNCC4)nc3s2)c1`, the Potency in [1] was 3.98 µM (active); in [2] it was 0.891 µM (active); in test [3] it was 17.8 µM (active); in test [5], 6.31 µM (active). The Potency entry in test [6] was “inactive”.

`Cc1ccc(-c2ccc(C=O)cc2)c(C)c1`: the Potency is 4.7 µM (active) in test [1], 15.8 µM (active) in test [2], 0.355 µM (active) in [3] and 12.6 µM (active) in test [5].

For `CCn1cc2nc(SCc3cccc(C)c3)n(CCc3ccccc3)c(=O)c2n1`, the Potency is 28.2 µM (active) in test [1], 3.98 µM (active) in [2], 1.26 µM (active) in [3] and 3.24 µM (active) in [5].

With `NC(=O)C1CCN(c2nccc(-c3ccc4c(c3)OCCO4)n2)CC1`, the Potency in [1] was 5.65 µM (active); in [2], 7.98 µM (active); in test [3] it was 14.1 µM (active); in test [5], 14.2 µM (active); in [7], 0.798 µM (active). Moreover, the Potency result in [6] was “inactive”.

As to `CC(C)(C)OC(=O)N1CCN(c2ccc(NCc3cncc(-c4ccc(C#N)cc4)c3)cc2)CC1`, the values for the Potency in [1] and in test [2] were 1.79 µM (active) and 0.634 µM (active), respectively. Moreover, the Potency entry in test [3], in test [5], in test [6] and in test [7] was “inactive” throughout.

Turning to `Fc1c(-c2ccc3ncnc(NCc4cccs4)c3c2)ccc2c1OCO2`, the Potency entry in test [1], in test [2], in [3], in test [5], in test [6] and in test [7] was “inactive” each time.

In the case of `COc1ccc(N2CCN(c3nc(C(=O)NCc4cccc(C)c4)cs3)CC2)cc1`, the Potency entry in [1], in test [3], in test [5] and in test [7] was “inactive” throughout. Also, the Potency in test [2] was 2.51 µM (active).

For `Cc1ccc(-c2nn3c(C)nnc3s2)cc1NCc1ccc(-c2cccc(Cl)c2)o1`, the Potency was 3.18 µM (active) in test [1]; 3.57 µM (active) in test [2]; 12.7 µM (active) in [3]; 12.7 µM (active) in [5]; 6.34 µM (active) in test [7]. In addition, in [6], the Potency entry is “inactive”.

`O=C(O)c1cccnc1SC1=NS(=O)(=O)c2ccccc21`: the Potency result in test [1], in [2], in test [3] and in test [6] was “inactive” throughout. Further, in [5], the Potency was 31.8 µM (active).

On to `Cc1cccc(CNc2ccnc(-c3cccc4ccccc34)n2)c1`, for which the Potency entry in test [1], in [2], in test [3], in test [5], in [6] and in test [7] was “inactive” each time.

In the case of `Clc1cccc(-c2ccc(C3Nc4cccc5cccc(c45)N3)o2)c1`, the Potency in [1] was 5.04 µM (active); in test [2], 10.1 µM (active); in [3], 1.59 µM (active); in test [5], 11.3 µM (active).

In the case of `CC(=O)N1CCN(c2ccc(NCc3ccc(-c4ccc(Br)cc4)o3)cc2)CC1`, the Potency in test [1] was 0.142 µM (active); in test [2], 2.01 µM (active); in [3], 25.2 µM (active); in test [5], 2.52 µM (active); in [7] it was 5.65 µM (active). The Potency entry in [6] is “inactive”.
